# Assay results: PubChem BioAssay
# Calls of active or inactive are those of the source.
# System: not listed separately
# Test: Plasmodium falciparum growth inhibition, primary screen, strain 3D7, DAPI fluorescence, 100 nL (AID 1184);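 also: parasites grown inside human red blood cells in medium with human serum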
# Conditions: P. falciparum 3D7 growth, 3 d, higher = more signal
row,Structure (SMILES),z-score
1,O=C(NCC(O)CO)[C@@]1(Cc2ccccc2)COC(c2ccc(OCCCO)cc2)=N1 (stereo partly specified),0.945
2,O=C1O[C@H](c2ccccc2)[C@H](c2ccccc2)N2[C@H]1[C@@H](C(=O)NC[C@H](O)c1ccccc1)[C@]1(C(=O)Nc3ccc(C#CC4(O)CCCCCC4)cc31)[C@H]2c1ccccc1OCCO,-2.04
3,CC(C)C(=C=CC[C@H](O)c1ccccc1OCCO)CCO,-0.305
4,COC(=O)c1c2oc(c1C(=O)OC)C(=O)N[C@H](Cc1ccccc1)Cn1nncc1C1(CCCCC1)NC(=O)N[C@H](CO)CC2,1.06

# Target: Homeobox protein Hox-A13 (Mus musculus) (UniProt Q62424)
# Test: inhibitors of HoxA13-DNA binding, primary screen, biochemical, fluorescence polarization, labeled oligonucleotide (AID 1185)
# Conditions: 15 min, higher = more signal, called active from +8 up or from −8 down
# Chain of Homeobox protein Hox-A13 (Mus musculus) (Q62424 whole entry, looked up): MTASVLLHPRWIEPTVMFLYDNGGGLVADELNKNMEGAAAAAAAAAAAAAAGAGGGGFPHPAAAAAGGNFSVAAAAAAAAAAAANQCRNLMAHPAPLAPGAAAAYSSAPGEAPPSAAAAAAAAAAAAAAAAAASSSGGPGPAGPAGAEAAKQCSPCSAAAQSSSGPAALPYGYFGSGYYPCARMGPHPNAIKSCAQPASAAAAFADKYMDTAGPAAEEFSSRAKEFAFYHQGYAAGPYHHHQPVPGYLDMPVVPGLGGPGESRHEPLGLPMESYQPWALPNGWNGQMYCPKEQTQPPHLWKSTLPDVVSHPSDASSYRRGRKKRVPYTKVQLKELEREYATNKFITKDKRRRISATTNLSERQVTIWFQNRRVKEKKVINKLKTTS
row,Structure (SMILES),z-score
1,[N-]=[N+]=NCc1ccccc1C[C@]1(C(=O)NCc2ccccc2)COC(c2ccc(OCCCO)cc2)=N1,-6.24 (inactive)
2,COc1ccc([Si](C)(C)[C@H]2[C@H](CC(=O)N(CCO)Cc3ccccc3)O[C@@]3(C(=O)N(Cc4cccc(N5C(=O)c6cccc7cccc5c67)c4)c4ccccc43)[C@@H]2C)cc1,-1.4 (inactive)
3,Cc1ccc(S[C@]2(C(=O)NCC(F)(F)F)CC(=O)N(C3Cc4ccccc4C3)[C@@H]2c2ccc(CO)cc2I)cc1,-2.85 (inactive)
4,O=[N+]([O-])c1ccc(C[n+]2ccc(CCCO)cc2)o1,-2.88 (inactive)
5,CCCCC(=C=CC[C@H](O)c1ccccc1OCCO)C[C@H](O)c1cc(Cl)cc(Cl)c1O,-4.23 (inactive)
6,CCCNC(=O)[C@@]1(C)c2ccccc2C(=O)N(Cc2ccc(OC(F)(F)F)cc2)[C@H]1c1ccc(CO)cc1,-3.32 (inactive)
7,COc1ccc(C(O)C2C=CC3C(=O)N(c4ccccc4)C(=O)C3N2Nc2ccccc2)c2ccccc12 (stereo unspecified),-1.28 (inactive)
